From PubChem BioAssay (NCI)
Several values for one entry are separate records, joined by “and”; a condition that tells them apart may be missing. Equal entries are not always repeated. The panel holds about 83,000 compounds, 20% with a hit somewhere; the sample as a whole holds those more often.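 Single-concentration screen, 48 h exposure, 96-well plates. Endpoint: percent growth. Below 10 = active.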 Values without a mark were called inactive. Activity calls are given as the source filed them.

tested on: HCC-2998 colon; assay: NCI-60 one-dose screen, 48 h (100 = growth as untreated, 0 = no growth, -100 = all killed); settings: 10 µM unless noted
Experimental: Growth inhibition of the HCC-2998 human tumor cell line is measured as a screen for anti-cancer activity. Cells are grown in 96 well plates and exposed to the test compound for 48 hours. Compounds are tested at a single concentration, which is 10^-5 M for most compounds. The reported endpoint is percent growth (GI% or GIPRCNT), where numbers from 0 - 100% represent growth inhibition, and numbers from -100% - 0 represent cell death. For example, a value of 40 represents 60% growth inhibition. A value of 0 means no net growth occurred over the course of the experiment. A value of -40 indicates 40% of cells at the beginning of the experiment died by the end of the experiment. A value of -100 means all cells are dead at the end of the experiment.
NCI-60 Human Tumor Cell Lines Screen was performed using the standard one-dose NCI protocol, which is described in more detail at https://dtp.cancer.gov/discovery_development/nci-60/default.htm.
Compounds with GIPRCNT values below 10 were considered active. Activity score was based on GIPRCNT using the following formula: […]
Score is 0 for GIPRCNT values of 100 or above, 50 for GIPRCNT values of 0, and 100 for GIPRCNT values of -100.

| SMILES | growth |
| --- | --- |
| O=Nc1c(O)ccc2ccccc12 | 110% and 97.4% |
| CCN(C(=O)N1CCN(c2cc3c(cc2F)c(=O)c(C(=O)O)cn3C2CC2)CC1)c1nc(-c2ccccc2)cs1 | 21% |
| Nc1nc(Cl)nc2c1ncn2C1OC(CO)C(O)C1O (stereo not given) | 51% and 51.7% |
| CCCCCCNC(=O)Oc1ccc(/C(=C(/CC)Cc2ccccc2)c2ccc(OCCCN(C)C)cc2)cc1 | 24.1% |
| O=C(Nc1cc(C(F)(F)F)cc(C(F)(F)F)c1)c1cc(Cl)ccc1O | -25.4% (active) and 4.04% (active) |
| CC(=O)N1N=C(c2ccc(Nc3nc(Nc4ccc(F)cc4)nc(Nc4ccc(F)cc4)n3)cc2)CC1c1ccccc1 (stereo not given) | 94.3% |
| CCCCCCCCCCCCCCCCCCOc1cccc(CC(=O)OCC[N+](CC)(CC)CC)c1 | 56.1% |
| O=C1OCC2=C1C(c1cccc(C(F)(F)F)c1)c1cc3c(cc1N2CCO)OCCO3 (stereo not given) | 8.81% (active) |
| Cc1n(Cc2ccc3ccccc3c2)c(Cl)c(Cl)[n+]1Cc1ccc2ccccc2c1 | 17.3% |
| COC1=CC(=O)C(OC)=C(O)C1=O | 101% |
| CC12CCC(C(=O)CC1=O)C2(C)C (stereo not given) | 108% and 98.5% |
| CCN1C(=O)N(c2ccccc2)C2NC(=S)N(/N=C/C=C/c3ccccc3)C21 (stereo not given) | 17.6% |
| Cc1nc2sc(C(=O)Nc3cccc(Cl)c3C)c(N)c2cc1C(O)c1ccccc1 (stereo not given) | 13.4% |
| COc1ccc(-c2cc(-c3cc(OC)c(OC)c(OC)c3)c(C#N)c(=O)n2CCCCC(=O)O)cc1 | 105% |
| [2H]C([2H])([2H])Oc1cccc(/C=C/C(=O)/C=C(/C=C/c2cccc(OC([2H])([2H])[2H])c2OC([2H])([2H])[2H])OB(F)F)c1OC([2H])([2H])[2H] | 122% |
| O=C(c1cccc(Br)c1)N1CCN(c2ccnc3cc(Cl)ccc23)CC1 | 109% |
| CCCN1C(=O)/C(=c2\sc3n(c2=O)NC2C(N=3)N(CC)C(=O)N2CC)c2ccccc21 (stereo not given) | 30.4% |
| C=C(CNCCc1ccc(O)cc1)[C@@H]1CC[C@]2(CO)CC[C@]3(C)[C@H](CC[C@@H]4[C@@]5(C)CCC(NCCc6ccc(O)cc6)C(C)(C)[C@@H]5CC[C@]43C)[C@@H]12 (stereo not given in full) | -91.3% (active) |
| O=C1c2cccc3cccc(c23)C(=O)N1N1C(=O)c2cccc3c(N4CCNCC4)ccc(c23)C1=O | 79.4% |
| Cc1ccc(S(=O)(=O)OC[C@@]2(C)CC[C@]3(C)CC[C@]4(C)C(=C3C2)C=C[C@@H]2[C@@]3(C)CCCNC(C)(C)[C@@H]3CC[C@]24C)cc1 | -29% (active) |

| SMILES | growth |
| --- | --- |
| N=C(N)c1ccc(-c2ccc(-c3ccc(Cl)c(Cl)c3)s2)cc1 | -53.7% (active) |
| COc1ccc(C(CC(=O)c2ccc3c(c2)OCO3)C(=O)O)cc1OC (stereo not given) | 104% and 105% |
| COc1ccc2c(c1)c(-c1nc(-c3c[nH]c4c(Cl)nccc34)cs1)cn2C | 74.6% |
| O=C(CCl)N(O)c1ccc(/C=C/c2ccccc2)cc1 | 75.7% and 89.3% |
| CCN(CC)CCCN1C(=O)c2c(c(C)c3c(oc4cc(OC)ccc43)c2C)C1=O | 98.1% |
| Nc1ccc(-c2ccc(N)c(Br)c2)cc1Br | 64.6% |
| N#C/C(=C\c1ccccc1Cl)c1cc2ccccc2[nH]1 | 111% |
| Cc1cc2nc(C(Cl)Cl)nc(-c3ccc(Cl)cc3)n2n1 | -77% (active) |
| CCOC(=O)c1cc2c(n1Cc1cc(OC)cc(OC)c1Br)-c1nc(NC(C)=O)sc1CCC2 | 72.7% |
| CCOC(=O)C1=C(C)NC(=O)NC1c1c(Cl)n(-c2ccccc2)c2ccccc12 (stereo not given) | 91.8% |
| COc1ccc(-c2nc(Cl)c3c(C)nn(-c4ccc(F)cc4)c3n2)cc1 | 103% |
| CCCCCCCCCCCCC[C@H](O)C[C@H](O)[C@H](C)N | 26.7% [1.25 µM] |
| CCOC(=O)CCCn1c(-c2ccccc2)cc(-c2ccccc2)c(C#N)c1=O | 98.2% |
| Cc1ccc(/C=C/c2c(C(=O)/C=C/c3ccccc3)c(C)nc3ccccc23)cc1 | 20.6% |
| O=C1/C(=C/c2ccccc2)CN(C(=O)C(Cl)Cl)C/C1=C\c1ccccc1 | -59.6% (active) |
| N#Cc1c(N)nnn1Cc1cc(=O)oc2ccc(O)cc12 | 110% |
| CCOC(=O)c1c(-c2ccc(C)cc2)c(C#N)c(=O)n(-c2cccc(C(F)(F)F)c2)c1N | 107% |
| Clc1ccc2c(c1)N(c1ncnc3ccc(-c4cnc5[nH]ccc5c4)cc13)CC2 | 43.7% |
| Cc1ccc(S(=O)(=O)Nc2cc(Sc3ccccc3)c(O)c3ccccc23)cc1 | 106% |
| CC1=C2[C@@H](CC1)[C@]1(C)O[C@@](C3CC3)(C[C@H]1OC(=O)CO)[C@H]2OC(=O)/C=C/c1ccccc1 | 88.4% |
